Assay outcomes: PubChem, National Center for Advancing Translational Sciences (NCATS)
HT1080 IDH1KD tx = qHTS for induction of synthetic lethality in tumor cells producing 2HG: qHTS for the HT-1080-IDH1KD cell line; HT-1080 IDH1 knockdown viability, ATP luminescence, 48 h; Potency, µM (titrated, usually from 46.1 µM), for inactives: at the highest dose activity, negative = toxicity, actives largely listed as cytotoxic; 360,000 tested, 2% active;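 further: 0% = DMSO wells and -100% = cell-free medium wells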
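IDH1KD HT-1080 cells, 750/well, RPMI + 5% FBS; compound pinned after 2 h settling; 48 h, 37 °C; CellTiter-Glo luminescence; % activity normalised to DMSO and no-cell wells; curves fitted, classed by r2 and efficacy.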
HT1080-NT tox = qHTS for induction of synthetic lethality in tumor cells producing 2HG: qHTS for the HT-1080-NT fibrosarcoma cell line. HT-1080-NT fibrosarcoma viability, CellTiter-Glo ATP luminescence, 48 h. Potency, µM (series often up to 46.1 µM), for inactives: at the top dose activity, negative = less viability, hits mostly cytotoxic. 360,000 tested, 1.6% active;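 further: NT is the 2HG producing partner of a matched IDH1 knockdown line; 0% = DMSO-treated cells and -100% = media-only wells without cells; nearly all actives have a fitted effect of over 55% in size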
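HT-1080-NT fibrosarcoma cells (2HG-overproducing), 750 cells/well in RPMI with 5% FBS, dosed after 2 h and incubated 48 h at 37C. CellTiter-Glo luminescence normalized to DMSO and no-cell wells; concentration-response curves fitted and classed.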
KB-V1 cytotox = qHTS assay for MDR1-selective chemotherapeutics: Primary screen using the drug-selected MDR subline cells KB-V1; AID 1347076, 2019; KB-V1 MDR cells viability, CellTiter-Glo, 72 h; Potency, µM (series often up to 46.1 µM), most hits filed as cytotoxic; 400,000 tested, 3.4% active; further: on the % scale 0 is the no-effect control and ±100 the full control effect; nearly all actives have a fitted effect of over 60% in size
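Cytotoxicity via CellTiter-Glo luminescence after 72 h compound exposure at 37 degrees C. Cells: drug-selected KB-V1 line, DMEM phenol-red free plus 10% FBS. Compounds tested at multiple concentrations; normalized data fitted to concentration-effect curves.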
KB-3-1 cytotox = qHTS assay for MDR1-selective chemotherapeutics: Primary screen using the parental adenocarcinoma cell KB-3-1. KB-3-1 viability, CellTiter-Glo ATP luminescence, 72 h. Potency, µM (top dose mostly 46.1 µM), actives largely listed as cytotoxic. 400,000 tested, 1.4% active; further: on the % scale 0 is the no-effect control and ±100 the full control effect; nearly all actives have a fitted effect of over 60% in size
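Cells are dispensed, compounds pinned in, plates held at 37 °C for 72 h, then CellTiter-Glo is added and luminescence read after 10 minutes. Cell line: parental KB-3-1 in phenol-red-free DMEM, 10% FBS.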
ATXN viability = Viability Counterscreen for Primary qHTS for Inhibitors of ATXN expression; Potency, µM (titrated, usually from 56.7 µM), actives largely listed as cytotoxic; 400,000 tested, 0.49% active; S2 cells (HEK-293 line with an ATXN2-luciferase reporter) viability, CellTiter-Fluor protease fluorescence, 24 h; AID 651635, 2014; further: nearly all actives have a fitted effect of over 40% in size
ATXN2 expr inh = Primary qHTS for Inhibitors of ATXN expression. 360,000 tested, 0.72% active. HEK-293 ATXN2-luciferase reporter, luminescence, 24 h. Potency, µM (series often up to 57 µM), for the others: at the highest dose activity change, negative = inhibition, usual class: inhibitors; further: on the % scale 0 is the no-effect control and ±100 the full control effect; nearly all actives have a fitted effect of over 55% in size
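ATXN2-luciferase reporter cells (luciferase flanked by upstream and downstream ATXN2 gene portions) were treated 24 h at 37 °C with compounds at up to 57 uM. SteadyGlo luminescence gave expression; GF-AFC fluorescence gave viability.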
* hit, by the source's call; i = inactive; ? = inconclusive; · = no result given; ! = repeats disagree. This is a sample that favours compounds with a hit; in the whole collection about 6.2% have one here. The call rests on the fitted dose curve; in most records, active means well fitted curve in the direction sought with a large enough effect; inconclusive means small, poorly fitted or top-dose-only effect, or another doubt; inactive means no such curve, though single readings can be large; an effect the other way counts as inactive or inconclusive. Potency means the concentration at half of the fitted maximal effect.

SMILES	HT1080 IDH1KD tx	HT1080-NT tox	KB-V1 cytotox	KB-3-1 cytotox	ATXN viability	ATXN2 expr inh
COc1cccc(NC(=O)/C(C#N)=C/c2c(C)n(Cc3ccc(Cl)cc3)c3ccccc23)c1	·	·	i	i	?	-1%
CC(OC(=O)C1CCCCC1)c1nc2ccccc2[nH]1 (centres undefined)	4%	-1%	21µM*	i	i	-6%
CCn1c(=N)c(C(=O)NC)cc2c(=O)n3cccc(C)c3nc21	-1%	-23%	i	i	·	?
CCCc1nc2ccc(C)cn2c1Cc1ccccc1C(F)(F)F	33µM*	26µM*	i	i	?	?
CC(C)c1ccc(/C=N/NC(=O)CN(c2cccc(Cl)c2Cl)S(C)(=O)=O)cc1	21µM*	18µM*	?	?	?	?
Cc1nn(Cc2noc(C(=O)NCc3cccc(F)c3)n2)c(C)c1Br	·	·	i	i	i	1%
COc1ccc(COc2cc(-c3cccc(OC)c3)nc3ccc(NC(=O)C(C)C)cc23)cc1	2.9µM*	?	?	2.6µM*	?	8%
COc1cc(OC)cc(C(=O)Oc2c(CN3CCOCC3)cc(Cl)c3cccnc23)c1	-26%	?	?	i	?	0%
O=S1(=O)c2ccccc2N(Cc2cccc(Cl)c2)c2ccccc21	·	·	i	i	i	-25%
Cc1[nH]nc(-c2ccc(OCc3cnn(-c4ccccc4)c3)c(C)c2O)c1Oc1ccccc1	16µM*	21µM*	i	21µM*	?	-35%
CCCCSc1nc(N)nc2c1ncn2C1OC(CO)C(O)C1O (centres undefined)	-10%	-5%	i	i	i	-6%
Cc1cc(NC(=O)Cn2c(=O)nc(-c3ccccc3F)c3cc(Cl)ccc32)ccc1Br	·	·	i	i	i	15%
COc1ccc(S(=O)(=O)Nc2cccc(N(C)S(C)(=O)=O)c2)cc1C	8%	-3%	15µM*	?	i	-11%
C=C(C)COc1ccc(-c2nc(N)ncc2-c2ccc(Br)cc2)c(O)c1	-25%	?	?	21µM*	i	-8%
COc1ccccc1N1CCN(CC(O)COc2cc(OC)c(OC)c(OC)c2)CC1 (centres undefined)	·	·	·	·	i	-4%
Cc1ccc(C)c(-n2sc3ccc(F)cc3c2=O)c1	?	21µM*	i	i	?	?
CCn1cc2nc(SCC(=O)Nc3ccc(OC)cc3OC)n(Cc3ccc(Cl)cc3)c(=O)c2n1	·	·	i	i	i	-8%
Cc1cc(N2C(=O)C(O)=C(C(=O)c3ccc(C)o3)C2c2cccs2)no1 (centres undefined)	-26%	-21%	5.2µM*	?	i	-12%
CN1CCN(CCC(=O)N2c3ccccc3Sc3ccc(Cl)cc32)CC1	-25%	-10%	i	i	·	·
CCOC(=O)c1ccc(NC(=O)c2cc3c(=O)n(C)c4ccccc4c3n2C)cc1	·	·	i	i	i	-8%
COc1cccc(CNc2ncnc3ccc(-c4c(C)noc4C)cc23)c1	·	·	?	i	i	69%
